# From PMC7862700, “An all-to-all approach to the identification of sequence-specific readers for epigenetic DNA modifications on cytosine”
# Columns and labels:
# Assay in all cases: DAPPL (digital affinity profiling via proximity ligation, sequencing); 10 mM Tris-HCl pH 7.5, 50 mM NaCl, 1 mM DTT, 4% glycerol, room temperature, 30 min; GST-TFs on glutathione beads, 16-mer random dsDNA library, 0.1% formaldehyde crosslink after washing; high values mean tight binding
# FLI1 = molecular target: T1, FLI1 (Homo sapiens, UniProt Q01543 1-452); details: protein: recombinant; tags: N-terminal GST; dsDNA, one strand shown
# T1 sequence: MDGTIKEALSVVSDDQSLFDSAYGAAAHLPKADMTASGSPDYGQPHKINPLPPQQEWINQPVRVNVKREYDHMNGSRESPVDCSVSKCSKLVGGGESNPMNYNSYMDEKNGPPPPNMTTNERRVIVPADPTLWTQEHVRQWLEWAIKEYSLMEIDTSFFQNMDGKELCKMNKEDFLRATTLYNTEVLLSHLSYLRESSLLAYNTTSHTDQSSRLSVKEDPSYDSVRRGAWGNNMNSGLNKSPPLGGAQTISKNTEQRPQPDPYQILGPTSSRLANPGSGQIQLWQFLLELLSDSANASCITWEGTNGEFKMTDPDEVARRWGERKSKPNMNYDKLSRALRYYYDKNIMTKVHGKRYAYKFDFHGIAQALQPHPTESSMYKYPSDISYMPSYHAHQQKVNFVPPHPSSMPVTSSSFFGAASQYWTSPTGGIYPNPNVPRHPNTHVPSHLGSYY
# How it was run: (§1)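 Binding signal is defined as a hexamer's read frequency for one factor over its frequency for the tag-only sample. To obtain reads, GST-fused human transcription factors were expressed in yeast, captured on glutathione beads, barcoded with DNA and pooled with that sample. Pools met 200 nmole of a 16-mer random double-stranded DNA library in Tris/NaCl/DTT/glycerol buffer for 30 min at room temperature before washing, 0.1% formaldehyde crosslinking, proximity ligation (BsaI/T4 ligase, 1 h, 37 °C), PCR and Illumina NextSeq500 sequencing.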
# ELK1 = molecular target: T2, ELK1 (Homo sapiens, UniProt P19419 1-428); details: protein: recombinant; tags: N-terminal GST; dsDNA, one strand shown
# T2 sequence: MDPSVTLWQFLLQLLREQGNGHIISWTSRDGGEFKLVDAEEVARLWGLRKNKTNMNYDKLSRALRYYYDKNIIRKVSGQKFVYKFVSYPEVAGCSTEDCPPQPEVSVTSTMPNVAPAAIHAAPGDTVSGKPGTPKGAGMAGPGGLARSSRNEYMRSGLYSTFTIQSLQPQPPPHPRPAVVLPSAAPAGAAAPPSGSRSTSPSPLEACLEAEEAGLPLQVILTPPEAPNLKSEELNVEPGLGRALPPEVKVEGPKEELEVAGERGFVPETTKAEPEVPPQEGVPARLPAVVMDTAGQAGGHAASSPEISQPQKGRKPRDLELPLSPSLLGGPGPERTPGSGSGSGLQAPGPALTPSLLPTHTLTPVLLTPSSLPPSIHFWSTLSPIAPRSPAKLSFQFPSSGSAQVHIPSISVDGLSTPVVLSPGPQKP
# How it was run: as §1
# GABPA = molecular target: T3, GABPA (Homo sapiens, UniProt Q06546 1-454); details: protein: recombinant; tags: N-terminal GST; dsDNA, one strand shown
# T3 sequence: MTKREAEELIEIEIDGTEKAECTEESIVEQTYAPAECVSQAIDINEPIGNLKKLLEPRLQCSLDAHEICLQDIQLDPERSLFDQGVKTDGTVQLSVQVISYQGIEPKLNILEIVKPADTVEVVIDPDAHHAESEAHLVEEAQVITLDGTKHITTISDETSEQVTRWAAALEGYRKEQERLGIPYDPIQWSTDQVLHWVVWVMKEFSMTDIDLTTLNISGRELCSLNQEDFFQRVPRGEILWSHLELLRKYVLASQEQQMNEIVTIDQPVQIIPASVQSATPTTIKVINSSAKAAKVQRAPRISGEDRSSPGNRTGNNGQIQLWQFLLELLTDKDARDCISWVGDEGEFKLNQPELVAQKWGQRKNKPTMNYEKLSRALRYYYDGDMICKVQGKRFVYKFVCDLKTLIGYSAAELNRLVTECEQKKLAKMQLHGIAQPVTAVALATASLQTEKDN
# How it was run: as §1
# ERG = molecular target: T4, ERG (Homo sapiens, UniProt P11308 1-479); details: protein: recombinant; tags: N-terminal GST; dsDNA, one strand shown
# T4 sequence: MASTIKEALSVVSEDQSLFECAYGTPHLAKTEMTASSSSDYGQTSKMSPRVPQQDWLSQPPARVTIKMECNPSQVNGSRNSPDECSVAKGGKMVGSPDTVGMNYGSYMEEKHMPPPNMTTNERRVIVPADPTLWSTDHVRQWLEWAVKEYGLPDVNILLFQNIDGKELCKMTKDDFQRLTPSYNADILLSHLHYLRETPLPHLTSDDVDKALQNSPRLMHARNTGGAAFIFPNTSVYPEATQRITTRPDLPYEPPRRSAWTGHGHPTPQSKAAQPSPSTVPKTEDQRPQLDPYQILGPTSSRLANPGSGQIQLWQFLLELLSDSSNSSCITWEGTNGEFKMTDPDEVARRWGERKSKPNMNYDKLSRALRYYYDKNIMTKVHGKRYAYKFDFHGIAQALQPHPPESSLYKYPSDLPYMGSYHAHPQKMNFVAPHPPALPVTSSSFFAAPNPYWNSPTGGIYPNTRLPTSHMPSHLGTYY
# How it was run: as §1
# ELF1 = ELF1 (Homo sapiens, UniProt P32519 1-619); details: protein: recombinant; tags: N-terminal GST; dsDNA, one strand shown
# How it was run: as §1
# EHF = molecular target: T5, EHF (Homo sapiens, UniProt Q9NZC4 1-300); details: protein: recombinant; tags: N-terminal GST; dsDNA, one strand shown
# T5 sequence: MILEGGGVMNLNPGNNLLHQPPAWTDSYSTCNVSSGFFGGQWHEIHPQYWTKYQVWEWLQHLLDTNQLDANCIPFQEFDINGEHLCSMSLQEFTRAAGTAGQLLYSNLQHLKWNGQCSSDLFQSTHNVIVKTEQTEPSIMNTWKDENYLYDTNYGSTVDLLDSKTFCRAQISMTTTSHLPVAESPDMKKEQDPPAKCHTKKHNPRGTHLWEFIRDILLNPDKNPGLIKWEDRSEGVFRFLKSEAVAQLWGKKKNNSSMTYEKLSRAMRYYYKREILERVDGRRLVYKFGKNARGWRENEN
# How it was run: as §1
# SPI1 = SPI1 (Homo sapiens, UniProt P17947 1-270); details: protein: recombinant; tags: N-terminal GST; dsDNA, one strand shown
# How it was run: as §1
# SPIB = SPIB (Homo sapiens, UniProt Q01892 1-262); details: protein: recombinant; tags: N-terminal GST; dsDNA, one strand shown
# How it was run: as §1
# ELK3 = molecular target: T6, ELK3 (Homo sapiens, UniProt P41970 1-407); details: protein: recombinant; tags: N-terminal GST; dsDNA, one strand shown
# T6 sequence: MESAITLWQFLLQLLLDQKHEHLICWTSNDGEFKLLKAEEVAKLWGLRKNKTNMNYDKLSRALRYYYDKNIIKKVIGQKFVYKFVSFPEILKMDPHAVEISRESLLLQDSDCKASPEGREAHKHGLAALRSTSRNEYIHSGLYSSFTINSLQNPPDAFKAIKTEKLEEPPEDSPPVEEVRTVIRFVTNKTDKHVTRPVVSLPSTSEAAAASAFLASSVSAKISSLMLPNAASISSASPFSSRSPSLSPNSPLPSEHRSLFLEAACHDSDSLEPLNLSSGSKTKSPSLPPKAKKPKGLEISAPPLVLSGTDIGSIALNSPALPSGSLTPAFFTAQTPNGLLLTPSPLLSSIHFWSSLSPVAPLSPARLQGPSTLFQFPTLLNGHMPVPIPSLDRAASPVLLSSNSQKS
# How it was run: as §1
# FEV = molecular target: T7, FEV (Homo sapiens, UniProt Q99581 1-238); details: protein: recombinant; tags: N-terminal GST; dsDNA, one strand shown
# T7 sequence: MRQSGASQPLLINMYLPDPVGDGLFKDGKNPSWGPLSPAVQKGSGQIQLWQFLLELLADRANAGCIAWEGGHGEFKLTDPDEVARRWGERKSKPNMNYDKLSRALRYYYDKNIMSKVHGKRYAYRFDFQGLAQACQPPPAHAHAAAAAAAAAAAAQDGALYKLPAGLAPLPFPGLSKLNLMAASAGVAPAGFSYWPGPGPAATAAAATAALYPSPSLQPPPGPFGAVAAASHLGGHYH
# How it was run: as §1
# ETV5 = ETV5 (Homo sapiens, UniProt P41161 1-510); details: protein: recombinant; tags: N-terminal GST; dsDNA, one strand shown
# How it was run: as §1
# HSF1 = HSF1 (Homo sapiens, UniProt Q00613 1-529); details: protein: recombinant; tags: N-terminal GST; chain copies: 3; dsDNA, one strand shown
# How it was run: as §1
# SPIC = molecular target: T8, SPIC (Homo sapiens, UniProt Q8N5J4 1-248); details: protein: recombinant; tags: N-terminal GST; dsDNA, one strand shown
# T8 sequence: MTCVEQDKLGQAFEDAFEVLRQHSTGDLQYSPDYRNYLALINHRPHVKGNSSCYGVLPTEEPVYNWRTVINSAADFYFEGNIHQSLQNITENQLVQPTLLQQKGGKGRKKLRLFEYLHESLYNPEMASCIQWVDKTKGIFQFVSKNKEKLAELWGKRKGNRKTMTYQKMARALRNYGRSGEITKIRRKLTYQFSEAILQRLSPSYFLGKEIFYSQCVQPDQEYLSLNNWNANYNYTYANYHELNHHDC
# How it was run: as §1
# ELF4 = ELF4 (Homo sapiens, UniProt Q99607 1-663); details: protein: recombinant; tags: N-terminal GST; dsDNA, one strand shown
# How it was run: as §1
# ELK4 = molecular target: T9, ELK4 (Homo sapiens, UniProt P28324-2 1-405); details: protein: recombinant; tags: N-terminal GST; dsDNA, one strand shown
# T9 sequence: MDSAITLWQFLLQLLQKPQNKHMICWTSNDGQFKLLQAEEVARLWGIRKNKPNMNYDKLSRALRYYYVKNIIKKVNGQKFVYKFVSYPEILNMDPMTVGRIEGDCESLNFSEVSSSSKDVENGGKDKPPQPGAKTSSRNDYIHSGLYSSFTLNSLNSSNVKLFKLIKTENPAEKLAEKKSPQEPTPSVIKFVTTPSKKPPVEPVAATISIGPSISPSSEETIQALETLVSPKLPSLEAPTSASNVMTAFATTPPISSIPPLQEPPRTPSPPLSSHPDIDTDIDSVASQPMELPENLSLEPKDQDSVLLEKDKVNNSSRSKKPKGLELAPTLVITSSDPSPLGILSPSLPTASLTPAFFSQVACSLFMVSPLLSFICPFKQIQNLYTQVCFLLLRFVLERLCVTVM
# How it was run: as §1
# ETV2 = molecular target: T10, ETV2 (Homo sapiens, UniProt O00321 1-342); details: protein: recombinant; tags: N-terminal GST; dsDNA, one strand shown
# T10 sequence: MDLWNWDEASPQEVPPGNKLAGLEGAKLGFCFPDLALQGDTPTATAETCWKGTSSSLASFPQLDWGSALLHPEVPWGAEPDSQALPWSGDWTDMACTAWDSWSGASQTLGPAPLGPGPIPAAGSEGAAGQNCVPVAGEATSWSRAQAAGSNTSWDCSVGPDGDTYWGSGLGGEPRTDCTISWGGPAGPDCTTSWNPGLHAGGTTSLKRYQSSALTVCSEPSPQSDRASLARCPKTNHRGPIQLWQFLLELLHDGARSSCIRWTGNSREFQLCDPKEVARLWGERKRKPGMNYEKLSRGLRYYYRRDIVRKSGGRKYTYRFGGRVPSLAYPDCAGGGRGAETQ
# How it was run: as §1
# ELF3 = molecular target: T11, ELF3 (Homo sapiens, UniProt P78545 1-371); details: protein: recombinant; tags: N-terminal GST; dsDNA, one strand shown
# T11 sequence: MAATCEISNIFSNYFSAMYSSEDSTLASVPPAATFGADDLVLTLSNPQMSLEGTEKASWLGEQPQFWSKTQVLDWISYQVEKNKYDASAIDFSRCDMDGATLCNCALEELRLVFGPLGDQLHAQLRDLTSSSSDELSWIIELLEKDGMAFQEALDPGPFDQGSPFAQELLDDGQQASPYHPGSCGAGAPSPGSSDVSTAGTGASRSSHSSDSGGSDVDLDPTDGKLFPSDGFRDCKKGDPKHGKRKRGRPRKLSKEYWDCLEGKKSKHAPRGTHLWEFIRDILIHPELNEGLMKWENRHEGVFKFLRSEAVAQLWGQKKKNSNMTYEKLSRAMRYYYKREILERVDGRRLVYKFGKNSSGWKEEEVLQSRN
# How it was run: as §1
# CRX = CRX (Homo sapiens, UniProt O43186 1-299); details: protein: recombinant; tags: N-terminal GST; dsDNA, one strand shown
# How it was run: as §1
# ETV1 = ETV1 (Homo sapiens, UniProt P50549 1-477); details: protein: recombinant; tags: N-terminal GST; dsDNA, one strand shown
# How it was run: as §1
# Chain of ELF1 (P32519 whole entry): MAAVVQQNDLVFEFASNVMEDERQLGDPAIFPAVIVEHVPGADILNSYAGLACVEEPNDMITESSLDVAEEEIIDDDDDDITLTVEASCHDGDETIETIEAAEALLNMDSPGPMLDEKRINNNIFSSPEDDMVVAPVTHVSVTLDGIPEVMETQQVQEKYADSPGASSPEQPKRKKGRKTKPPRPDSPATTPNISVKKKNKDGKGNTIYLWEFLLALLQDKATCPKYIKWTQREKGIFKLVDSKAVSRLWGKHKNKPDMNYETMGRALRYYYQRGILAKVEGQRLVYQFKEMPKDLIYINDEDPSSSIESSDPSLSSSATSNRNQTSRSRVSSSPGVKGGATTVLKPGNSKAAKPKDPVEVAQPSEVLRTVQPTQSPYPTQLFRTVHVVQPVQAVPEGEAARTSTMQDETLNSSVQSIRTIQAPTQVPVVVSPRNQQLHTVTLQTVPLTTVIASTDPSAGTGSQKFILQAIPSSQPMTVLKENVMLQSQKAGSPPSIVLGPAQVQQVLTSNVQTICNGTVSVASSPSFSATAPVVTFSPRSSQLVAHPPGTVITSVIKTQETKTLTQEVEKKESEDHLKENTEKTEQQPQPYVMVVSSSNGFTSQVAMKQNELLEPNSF
# Chain of ELF4 (Q99607 whole entry): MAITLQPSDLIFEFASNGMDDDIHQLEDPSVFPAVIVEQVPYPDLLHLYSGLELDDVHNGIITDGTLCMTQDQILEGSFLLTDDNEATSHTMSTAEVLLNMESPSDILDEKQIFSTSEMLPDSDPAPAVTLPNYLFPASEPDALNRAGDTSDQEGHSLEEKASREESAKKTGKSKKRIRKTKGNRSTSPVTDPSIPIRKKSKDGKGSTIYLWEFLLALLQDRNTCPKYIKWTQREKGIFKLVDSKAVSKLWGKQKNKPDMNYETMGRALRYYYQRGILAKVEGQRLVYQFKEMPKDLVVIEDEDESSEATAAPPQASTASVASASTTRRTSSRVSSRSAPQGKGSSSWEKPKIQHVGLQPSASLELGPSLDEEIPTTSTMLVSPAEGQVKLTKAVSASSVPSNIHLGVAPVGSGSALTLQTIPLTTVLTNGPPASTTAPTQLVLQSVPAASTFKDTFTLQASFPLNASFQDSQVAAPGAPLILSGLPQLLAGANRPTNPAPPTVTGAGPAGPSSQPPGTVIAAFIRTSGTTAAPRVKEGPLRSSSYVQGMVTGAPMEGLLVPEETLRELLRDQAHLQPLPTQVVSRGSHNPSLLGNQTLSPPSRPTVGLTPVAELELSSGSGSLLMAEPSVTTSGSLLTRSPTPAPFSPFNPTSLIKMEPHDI
# Chain of CRX (O43186 whole entry): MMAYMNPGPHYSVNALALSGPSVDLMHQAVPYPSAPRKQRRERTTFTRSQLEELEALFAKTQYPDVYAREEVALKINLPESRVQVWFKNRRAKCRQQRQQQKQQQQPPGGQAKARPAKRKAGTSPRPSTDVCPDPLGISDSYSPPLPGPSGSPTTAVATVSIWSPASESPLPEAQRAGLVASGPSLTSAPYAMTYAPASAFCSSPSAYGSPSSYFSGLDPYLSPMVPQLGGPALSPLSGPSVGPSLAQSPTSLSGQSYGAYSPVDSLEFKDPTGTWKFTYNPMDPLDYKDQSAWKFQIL
# Chain of ETV1 (P50549 whole entry): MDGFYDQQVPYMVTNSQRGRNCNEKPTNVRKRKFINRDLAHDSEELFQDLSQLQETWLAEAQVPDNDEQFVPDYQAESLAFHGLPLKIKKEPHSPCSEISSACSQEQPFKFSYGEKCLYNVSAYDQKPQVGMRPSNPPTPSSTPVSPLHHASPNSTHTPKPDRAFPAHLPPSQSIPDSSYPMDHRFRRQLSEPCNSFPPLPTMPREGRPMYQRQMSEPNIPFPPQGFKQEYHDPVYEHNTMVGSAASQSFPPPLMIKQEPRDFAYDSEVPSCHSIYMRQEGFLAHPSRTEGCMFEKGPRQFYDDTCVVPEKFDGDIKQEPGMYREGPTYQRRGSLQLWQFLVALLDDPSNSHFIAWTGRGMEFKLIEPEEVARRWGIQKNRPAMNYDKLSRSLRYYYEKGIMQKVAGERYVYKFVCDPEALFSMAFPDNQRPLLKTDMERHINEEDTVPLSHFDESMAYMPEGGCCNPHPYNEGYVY
# Chain of ETV5 (P41161 whole entry): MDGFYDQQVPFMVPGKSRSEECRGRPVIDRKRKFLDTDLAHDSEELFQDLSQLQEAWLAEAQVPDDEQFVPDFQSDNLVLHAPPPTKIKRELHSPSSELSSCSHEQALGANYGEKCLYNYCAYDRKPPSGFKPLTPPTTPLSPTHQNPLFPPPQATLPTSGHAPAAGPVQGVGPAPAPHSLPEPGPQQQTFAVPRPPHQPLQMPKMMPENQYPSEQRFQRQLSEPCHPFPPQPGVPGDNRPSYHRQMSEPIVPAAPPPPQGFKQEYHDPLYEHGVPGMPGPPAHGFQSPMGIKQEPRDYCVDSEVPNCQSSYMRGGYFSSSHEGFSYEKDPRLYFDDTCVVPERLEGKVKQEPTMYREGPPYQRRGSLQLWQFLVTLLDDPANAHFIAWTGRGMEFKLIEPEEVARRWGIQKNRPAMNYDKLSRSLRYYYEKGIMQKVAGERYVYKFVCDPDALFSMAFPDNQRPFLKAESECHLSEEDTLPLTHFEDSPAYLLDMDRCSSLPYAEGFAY
# Chain of SPIB (Q01892 whole entry): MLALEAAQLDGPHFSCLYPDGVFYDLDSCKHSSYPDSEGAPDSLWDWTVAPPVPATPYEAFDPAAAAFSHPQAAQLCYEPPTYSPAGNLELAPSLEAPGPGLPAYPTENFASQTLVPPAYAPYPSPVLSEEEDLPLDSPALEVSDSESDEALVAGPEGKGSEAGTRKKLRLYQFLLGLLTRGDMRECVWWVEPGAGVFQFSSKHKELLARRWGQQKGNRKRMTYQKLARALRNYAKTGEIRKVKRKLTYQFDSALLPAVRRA
# Chain of HSF1 (Q00613 whole entry): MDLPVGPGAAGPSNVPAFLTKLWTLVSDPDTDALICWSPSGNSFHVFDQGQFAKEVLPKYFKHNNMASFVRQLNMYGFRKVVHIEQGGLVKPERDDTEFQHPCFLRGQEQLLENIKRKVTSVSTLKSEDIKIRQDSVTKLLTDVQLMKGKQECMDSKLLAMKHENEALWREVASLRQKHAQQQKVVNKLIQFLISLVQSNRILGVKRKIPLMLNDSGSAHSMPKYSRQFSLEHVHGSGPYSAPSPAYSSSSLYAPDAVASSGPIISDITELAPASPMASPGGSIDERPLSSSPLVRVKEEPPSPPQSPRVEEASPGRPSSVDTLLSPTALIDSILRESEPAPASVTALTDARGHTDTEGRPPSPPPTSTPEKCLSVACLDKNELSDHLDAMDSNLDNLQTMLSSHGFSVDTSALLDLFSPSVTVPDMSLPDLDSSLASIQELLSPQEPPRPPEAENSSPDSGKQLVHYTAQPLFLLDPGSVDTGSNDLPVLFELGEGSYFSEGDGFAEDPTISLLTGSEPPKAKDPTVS
sequence,measurement,setting,value
TTCTCT,binding signal,FLI1,"1.29 fold enrichment (6-mer frequency, TF over GST control)"
same,binding signal,ELK1,"1.3 fold enrichment (6-mer frequency, TF over GST control)"
same,binding signal,GABPA,"1.27 fold enrichment (6-mer frequency, TF over GST control)"
same,binding signal,ERG,"1.32 fold enrichment (6-mer frequency, TF over GST control)"
same,binding signal,ELF1,"1.33 fold enrichment (6-mer frequency, TF over GST control)"
same,binding signal,EHF,"1.27 fold enrichment (6-mer frequency, TF over GST control)"
same,binding signal,SPI1,"1.3 fold enrichment (6-mer frequency, TF over GST control)"
same,binding signal,SPIB,"1.16 fold enrichment (6-mer frequency, TF over GST control)"
same,binding signal,ELK3,"1.29 fold enrichment (6-mer frequency, TF over GST control)"
same,binding signal,FEV,"1.22 fold enrichment (6-mer frequency, TF over GST control)"
same,binding signal,ETV5,"1.24 fold enrichment (6-mer frequency, TF over GST control)"
same,binding signal,HSF1,"1.84 fold enrichment (6-mer frequency, TF over GST control)"
same,binding signal,SPIC,"1.16 fold enrichment (6-mer frequency, TF over GST control)"
same,binding signal,ELF4,"1.26 fold enrichment (6-mer frequency, TF over GST control)"
same,binding signal,ELK4,"1.33 fold enrichment (6-mer frequency, TF over GST control)"
same,binding signal,ETV2,"1.29 fold enrichment (6-mer frequency, TF over GST control)"
same,binding signal,ELF3,"1.37 fold enrichment (6-mer frequency, TF over GST control)"
same,binding signal,CRX,"1.49 fold enrichment (6-mer frequency, TF over GST control)"
same,binding signal,ETV1,"1.36 fold enrichment (6-mer frequency, TF over GST control)"
